In all, about 320,000 compounds went through this assay and about 22,000 (6.9%) were called active. Entries that show only a call come without a potency. Inconclusive results (about 27%) are left out. This is one part of a sample in which actives are shown more often than they occur. Calls come from the whole dose curve; as a rule, active = well fitted inhibition curve with a large enough effect; inconclusive = small, poorly fitted or top-dose-only effect, or another doubt; inactive = no such curve, though single readings can be large or run the other way.
Assay: Primary qHTS for delayed death inhibitors of the malarial parasite plastid, 96 hour incubation
Settings: P. falciparum luciferase reporter growth; series mostly up to 28.7 µM
Method in brief: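 Readout is luminescence from an integrated firefly luciferase in P. falciparum. Red cells, 2% hematocrit and 0.05% parasitemia final, were cultured with compound through two parasite generations (96 hours) at 37 C, 5% CO2.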
Potency is the fitted concentration of half-maximal effect.

| SMILES | Potency | activity change, negative = inhibition |
| --- | --- | --- |
| CC1CCN(c2c(NCc3ccc(C(=O)NCc4ccccc4)cc3)c(=O)c2=O)CC1 | inactive | – |
| CCN(CC)S(=O)(=O)c1ccc(N2CCOCC2)c(C(=O)O)c1 | inactive | – |
| CCC(=O)c1ccc(OCC(=O)OCC(=O)N2CCc3ccccc3C2)cc1 | inactive | – |
| COc1ccc(NC(=S)N2CCCC(CO)C2)c(OC)c1 (configuration not stated) | inactive | – |
| COc1ccc(C2=NN(C(=O)CSc3nnnn3C)C(c3ccco3)C2)cc1 (configuration not stated) | inactive | – |
| CCC(C)(C)NC(=O)C(c1cccn1C)N(Cc1ccc(C)cc1)C(=O)Cn1nnc2ccccc21 (configuration not stated) | inactive | – |
| CC(Cc1ccccc1)C(=O)N(C)Cc1ccccc1 (configuration not stated) | inactive | – |
| CC(C)N1C(=O)C2C(C(=O)NC3CCCCC3)C3C=CC2(O3)C1C(=O)NC1CCCC1 (configuration not stated) | – | -1.06% [at 5.75 µM] (inactive) |
| COc1ccc(S(=O)(=O)N2CCN(C(=S)NCC3CCCO3)CC2)cc1OC (configuration not stated) | inactive | – |
| Cc1cccc(N2CCN(C(=O)C3CCN(S(=O)(=O)c4cnc[nH]4)CC3)CC2)c1C | inactive | – |
| Cc1cc2c(cc1C)N(C(=O)CN1C(=O)c3ccccc3C1=O)C(C)(C)c1ssc(=S)c1-2 | 8.28 µM (active) | – |
| COc1cc(C(CCN2CCN(c3ccccc3)CC2)c2c(OC)cc(OC)c3ccc(=O)oc23)cc(OC)c1OC (configuration not stated) | 8.28 µM (active) | – |
| CC1CCN(c2ccc([N+](=O)[O-])c(SCCO)c2)CC1 | inactive | – |
| CN(CCO)c1ccc(/C=N/Nc2nncc3ccccc23)cc1 | inactive | – |
| CCOc1ccc(NC(=S)N2CCCCCC2)cc1 | inactive | – |
| NC(=O)C1CCCN(CC(=O)N2CCN(c3ccccc3)CC2)C1 (configuration not stated) | inactive | – |
| CC(C)CC(=O)c1c[nH]c(C(=O)NCc2ccccc2)c1 | inactive | – |
| Cc1ccc(Cl)c(OCC(=O)N2CCc3ccccc3C2)c1 | inactive | – |
| COc1ccc(-c2cn[nH]c2-c2ccc(OC)cc2)cc1 | inactive | – |
| COC(=O)c1sc(NC(=O)COC(=O)C2CCC2)c(C(=O)OC)c1C | inactive | – |
| COC(=O)c1sccc1NC(=O)COc1ccc(Cl)cc1 | inactive | – |
| COc1ccc(N(CC(=O)Nc2ccc(C)cc2C)S(=O)(=O)c2ccccc2[N+](=O)[O-])c(OC)c1 | inactive | – |
| Cc1c(C(=O)N(C)CCc2cnn(C)c2)oc2c(F)cccc12 | inactive | – |

| SMILES | Potency | activity change, negative = inhibition |
| --- | --- | --- |
| Cc1csc2nc(COC(=O)c3cccc(N(C)C)c3)cc(=O)n12 | inactive | – |
| CCc1cccc(CC)c1NC(=S)Nc1ccc2cn[nH]c2c1 | inactive | – |
| COC(c1ccccc1)(c1ccccc1)C(Oc1nc(C)cc(C)n1)C(=O)O (configuration not stated) | inactive | – |
| Cn1c(=O)c2c(ncn2CCc2ccccc2)n(C)c1=O | inactive | – |
| N#Cc1c(C(F)(F)F)cc(-c2cccs2)nc1N1CCCCC1 | 10.4 µM (active) | – |
| CC(C(=O)NC1CCS(=O)(=O)C1)N1C(=O)/C(=C/c2ccc(Cl)cc2)SC1=S (configuration not stated) | inactive | – |
| O=C(NNC(=O)C1CCC1)c1ccccc1 | inactive | – |
| CC(NC(=O)c1cc2cc(Cl)ccc2oc1=N)c1ccccc1 (configuration not stated) | inactive | – |
| CC1CCCC(C)N1C(=O)CSc1nnnn1C1CCCC1 (configuration not stated) | inactive | – |
| CCc1ccc(C(=O)COC(=O)c2ccco2)cc1 | inactive | – |
| O=C(/C=C/c1ccc(Cl)c([N+](=O)[O-])c1)c1cccnc1 | inactive | – |
| O=C(/C=C/c1ccccc1Cl)Nc1ccc(S(=O)(=O)Nc2ncccn2)cc1 | inactive | – |
| Cc1ccc(N2CC(C(=O)N3CCC4(CC3)CC(=O)c3ccccc3O4)CC2=O)cc1C (configuration not stated) | 11.7 µM (active) | – |
| Fc1ccc(-c2ccc(NCCN3CCOCC3)nn2)cc1 | inactive | – |
| COC(=O)C1=C(C)Nc2ncnn2C1c1cccnc1 (configuration not stated) | inactive | – |
| CCOC(=O)C1=C(c2ccccc2)NC(=S)NC1c1ccc(Cl)cc1 (configuration not stated) | inactive | – |
| COC(=O)c1ccc2c(=O)n(CCN3CCOCC3)c(SCC(=O)Nc3cccc(OC)c3)nc2c1 | 13.1 µM (active) | – |
| Cc1cc(=O)[nH]c(SCC(=O)Nc2ccc(Br)cc2)n1 | inactive | – |
| CCOC(=O)NN1C(=O)c2ccccc2NC1c1cccc(O)c1 (configuration not stated) | inactive | – |
| O=C1CCC(=O)N(O)CCCCCNC(=O)CCC(=O)N(O)CCCCCNC(=O)CCC(=O)N(O)CCCCCN1 | 10.4 µM (active) | – |
| CCOc1ccc(NC(=O)c2ccc(NC(=O)CN3C(=O)C(=O)N(CC(C)C)C3=O)cc2)cc1 | inactive | – |
| COc1ccc(S(=O)(=O)N2CCC(C(=O)NCc3ccco3)CC2)cc1C | 5.22 µM (active) | – |
| COC(=O)c1cccc(C(=O)N2CCCC(Nc3ccc4c(c3)OCCO4)C2)c1 (configuration not stated) | inactive | – |

| SMILES | Potency | activity change, negative = inhibition |
| --- | --- | --- |
| Cc1ccc(NC(=O)CN(C)C(=O)c2ccc(Br)o2)cc1 | inactive | – |
| Cc1nnc(SCCCn2c(N3CCCCC3)nc3c2c(=O)[nH]c(=O)n3C)s1 | 2.08 µM (active) | – |
| COc1ccc(C2OC(=O)CC2C(=O)NC(C)C)cc1 (configuration not stated) | 0.586 µM (active) | – |
| Cc1cccc(NC(=O)c2sc3nc4c(c(-c5ccco5)c3c2N)CCC4)c1 | 1.85 µM (active) | – |
| COc1ccc(C(=O)COC(=O)Cn2cnc3c2c(=O)n(C)c(=O)n3C)c(OC)c1 | inactive | – |
| Cc1ccc(F)cc1NC(=O)c1ccc2c(c1)OCO2 | inactive | – |
| COCCN(C(=O)COC(=O)Cc1cccc(OC)c1)c1c(N)n(Cc2ccccc2)c(=O)[nH]c1=O | inactive | – |
| COc1ccc(-c2cc(=O)oc3cc(OCC(=O)N[C@@H](Cc4c[nH]c5ccccc45)C(=O)O)ccc23)cc1 | inactive | – |
| Cc1ccc(-c2ncc(Cl)cc2-c2ccc(S(C)(=O)=O)cc2)cn1 | 13.5 µM (active) | – |
| Cc1ccc(CNC(=O)C2CCN(S(=O)(=O)c3ccc4nc5c(c(C(=O)O)c4c3)CC(C)CC5)CC2)cc1 (configuration not stated) | inactive | – |
| Cc1ccc(-c2nnc(CN3CCN(C)CC3)o2)cc1 | inactive | – |
| COc1ccc(NS(=O)(=O)c2ccc(Oc3c(C#N)cccc3C#N)cc2)cc1 | inactive | – |
| N#C/C(=C\c1ccc(-c2cccc([N+](=O)[O-])c2)o1)C(=O)NCCN1CCOCC1 | 10.4 µM (active) | – |
| COCCNC(=O)C(c1ccc(C)cc1)N(C(=O)CCC(=O)Nc1ccccn1)c1cccc(C)c1 (configuration not stated) | inactive | – |
| CCOC(=O)c1ccc(NC(=O)CSc2ncccn2)cc1 | inactive | – |
| Cc1cc(C(=O)OC(C)C(=O)NC2CCCCC2C)c(C)o1 (configuration not stated) | inactive | – |
| COc1cccc(CN(C)CC(=O)NCc2ccccc2Cl)c1OC | inactive | – |
| O=C(Nc1ccccc1C(=O)N1CCCCCC1)c1ccccc1Cl | inactive | – |
| Cc1cc(C)nc(N/N=C/c2ccc([N+](=O)[O-])o2)n1 | 5.22 µM (active) | – |
| Cc1cc(N2CCN(c3ccccc3)CC2)nc(N2CCOCC2)n1 | inactive | – |
| CSc1ccccc1NC(=O)c1cc(Cl)sc1Cl | inactive | – |
